The source of these data is PubChem BioAssay.

A number with no mark means an inactive call. For some of these results: Potency and affinity values are given separately. Active and inactive are the calls of the source. Unless noted, the rule behind the calls is not given here.

What is called inhibition is the change of the read-out against control, counted positive when it falls.

Test [1] is described as follows: antimalarial activity against Dd2 strain (AID 2302;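 active = growth inhibition above 50% at the single 2 µM test dose, taken to imply half-maximal potency below 2 µM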;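 note: 0% = DMSO untreated growth and 100% = chloroquine plus artemisinin killed control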). The conditions noted are these: P. falciparum Dd2 in RBCs, LDH growth readout, 72 h; at 2 µM; hits give high values.
A short description of test [2]: HepG2 cytotoxicity, primary screen, cytotoxicity control for P. falciparum antimalarial project, cell-based, ATP luminescence (AID 2303;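 active = inhibition above 50%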;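 note: 0% = DMSO wells and 100% = digitonin-killed cells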). The conditions noted are these: HepG2 viability, 24-48 h, at 10 µM, hits give high values.
The target of test [3] is L-lactate dehydrogenase (Plasmodium falciparum (isolate CDC / Honduras)) (UniProt Q27743). Description: PfLDH activity inhibition – cell lysate, 3D7 strain, counter-screen for P. falciparum growth inhibition project (AID 2304).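 Note: 0% = vehicle and 100% = reference inhibitor.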 The following applies: P. falciparum 3D7 crude extract, LDH APAD/NBT absorbance; at 2 µM; hits give high values. Background: Counterscreens check selectivity or assay interference.

Test [4] can be described thus: inhibition of 3D7 malaria parasite growth – strain 3D7 (AID 2306).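 Note: 0% = DMSO wells and 100% = chloroquine plus artemisinin control wells.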 The conditions noted are these: P. falciparum 3D7 erythrocytic growth, LDH absorbance, 72 h; at 2 µM; hits give high values.
Test [5] has as its target Calcium-dependent protein kinase 1 (Plasmodium falciparum (isolate 3D7)) (UniProt P62344). Description: PfCDPK1 kinase inhibitors, biochemical, TCAMS library (AID 1159585; cut-off not given, nearly all actives have IC50 up to about 0.98 µM;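 note: inhibitors leave more ATP so luminescence rises with inhibition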). The following applies: recombinant PfCDPK1, Kinase-Glo ATP depletion luminescence. Background: In Kinase-Glo more light means more ATP remaining.
Test [6] concerns the target Plasmodium falciparum protein kinase 6 (PK6, PF3D7_1337100) (UniProt Q8IDW1). Description: PfPK6 kinase inhibitors, biochemical, TCAMS library (AID 1159586). The conditions noted are these: recombinant PfPK6, Kinase-Glo ATP depletion luminescence.
For test [7], the target named is Protein kinase 7 (PK7), Plasmodium falciparum 3D7 (PF3D7_0213400) (UniProt Q7YTF7). Nature of the test: inhibition of Plasmodium PK7 catalytic activity – biochemical, TCAMS antimalarial set, Kinase-Glo luminescence (AID 1159587). The following applies: recombinant PfPK7, Kinase-Glo ATP depletion luminescence.
In test [8] the target is Calcium-dependent protein kinase 4 (Plasmodium falciparum (isolate 3D7)) (UniProt Q8IBS5). Nature of the test: PfCDPK4 kinase inhibitors, biochemical, TCAMS library (AID 1159588; cut-off not given, nearly all actives have IC50 up to about 0.91 µM). The following applies: recombinant PfCDPK4, Kinase-Glo ATP depletion luminescence.
Sequence of Calcium-dependent protein kinase 4 (Plasmodium falciparum (isolate 3D7)) (Q8IBS5 whole entry, looked up): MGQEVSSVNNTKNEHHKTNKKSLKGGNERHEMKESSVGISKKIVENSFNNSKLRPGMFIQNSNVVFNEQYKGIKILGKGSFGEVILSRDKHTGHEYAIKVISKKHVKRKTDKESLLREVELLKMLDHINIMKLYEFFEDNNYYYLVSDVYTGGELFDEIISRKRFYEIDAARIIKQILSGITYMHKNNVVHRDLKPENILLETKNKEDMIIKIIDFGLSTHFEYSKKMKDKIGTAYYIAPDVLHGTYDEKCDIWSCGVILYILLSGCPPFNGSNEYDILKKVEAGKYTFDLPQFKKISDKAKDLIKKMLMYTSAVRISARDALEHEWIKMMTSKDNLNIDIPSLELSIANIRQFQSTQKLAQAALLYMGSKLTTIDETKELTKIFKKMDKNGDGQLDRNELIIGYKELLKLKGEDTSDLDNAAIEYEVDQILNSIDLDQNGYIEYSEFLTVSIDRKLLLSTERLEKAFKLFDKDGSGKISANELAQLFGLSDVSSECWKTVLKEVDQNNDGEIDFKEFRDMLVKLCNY

Sequence of Plasmodium falciparum protein kinase 6 (PK6, PF3D7_1337100) (Q8IDW1 1-305): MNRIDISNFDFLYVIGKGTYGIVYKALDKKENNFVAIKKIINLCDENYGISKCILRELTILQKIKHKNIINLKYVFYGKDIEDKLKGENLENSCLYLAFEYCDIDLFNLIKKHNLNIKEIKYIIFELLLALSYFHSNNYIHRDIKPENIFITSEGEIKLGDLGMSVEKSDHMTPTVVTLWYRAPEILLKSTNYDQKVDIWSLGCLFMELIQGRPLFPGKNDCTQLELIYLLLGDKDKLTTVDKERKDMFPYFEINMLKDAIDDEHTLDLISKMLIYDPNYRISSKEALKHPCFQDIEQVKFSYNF
Sequence of Protein kinase 7 (PK7), Plasmodium falciparum 3D7 (PF3D7_0213400) (Q7YTF7 1-343): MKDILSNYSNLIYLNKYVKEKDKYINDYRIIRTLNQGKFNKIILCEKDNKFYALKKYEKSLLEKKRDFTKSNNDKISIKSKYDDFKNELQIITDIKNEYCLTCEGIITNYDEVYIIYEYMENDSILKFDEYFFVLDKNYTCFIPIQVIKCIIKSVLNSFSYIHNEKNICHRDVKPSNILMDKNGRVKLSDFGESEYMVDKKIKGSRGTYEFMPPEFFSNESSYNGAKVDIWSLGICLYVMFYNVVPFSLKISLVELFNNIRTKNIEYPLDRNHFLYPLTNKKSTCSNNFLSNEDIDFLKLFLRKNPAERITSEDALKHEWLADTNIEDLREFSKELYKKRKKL
Sequence of Calcium-dependent protein kinase 1 (Plasmodium falciparum (isolate 3D7)) (P62344 whole entry, looked up): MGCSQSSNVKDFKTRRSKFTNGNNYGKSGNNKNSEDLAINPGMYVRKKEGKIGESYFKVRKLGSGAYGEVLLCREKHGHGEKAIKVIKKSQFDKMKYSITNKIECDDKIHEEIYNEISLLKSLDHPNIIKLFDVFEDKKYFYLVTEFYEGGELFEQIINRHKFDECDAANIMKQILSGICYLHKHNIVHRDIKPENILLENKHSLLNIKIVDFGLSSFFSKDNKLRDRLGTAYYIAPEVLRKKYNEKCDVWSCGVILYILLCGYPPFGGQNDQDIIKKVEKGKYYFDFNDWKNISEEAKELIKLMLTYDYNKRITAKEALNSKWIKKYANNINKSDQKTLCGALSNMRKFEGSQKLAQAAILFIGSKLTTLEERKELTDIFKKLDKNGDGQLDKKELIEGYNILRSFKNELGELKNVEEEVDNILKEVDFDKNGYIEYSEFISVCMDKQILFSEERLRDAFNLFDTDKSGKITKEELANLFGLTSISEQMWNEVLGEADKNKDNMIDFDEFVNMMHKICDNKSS
Sequence of L-lactate dehydrogenase (Plasmodium falciparum (isolate CDC / Honduras)) (Q27743 whole entry, looked up): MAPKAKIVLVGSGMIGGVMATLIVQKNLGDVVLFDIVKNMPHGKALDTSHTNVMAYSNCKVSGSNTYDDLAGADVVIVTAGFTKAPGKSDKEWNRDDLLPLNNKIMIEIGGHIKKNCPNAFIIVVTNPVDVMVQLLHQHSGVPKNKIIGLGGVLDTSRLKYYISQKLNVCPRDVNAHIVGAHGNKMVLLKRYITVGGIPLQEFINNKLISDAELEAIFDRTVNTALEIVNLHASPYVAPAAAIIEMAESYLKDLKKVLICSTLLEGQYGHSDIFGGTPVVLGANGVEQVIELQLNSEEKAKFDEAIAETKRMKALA

As to `COc1ccccc1CN1CCC(NC(=O)c2ccc(-c3cccc(Cl)c3)s2)CC1`, the results for the growth inhibition in test [1] and in test [4] were 9% and 84% (active), respectively. In addition, the inhibition in test [2] is 49%; in test [3] it was -1%. The result in test [5], in test [6], in test [7] and in test [8] was inactive.

As for `CN(C)CCC1CCN(CCS(=O)(=O)c2cccc(Nc3ccc(-c4ccsc4)cn3)c2)CC1`, the figures for the growth inhibition in test [1] and in test [4] were 6% and 97% (active), respectively. The inhibition in test [2] was 49%; in test [3] it was 0%. Besides, the outcome in test [5], in test [6], in test [7] and in test [8] was inactive.

With `COc1ccc(CNC2CCN(C)CC2)cc1-c1ccc(OC)c(S(=O)(=O)NCc2ccccc2)c1`, the growth inhibition in test [1] was 95% (active); in test [4] it was 99% (active). The inhibition was 10% in test [2] and 5% in test [3]. Moreover, the outcome in test [5], in test [6], in test [7] and in test [8] was inactive.

As to `O=C1O[C@H](c2ccccc2)[C@H](c2ccccc2)N(C(=O)OCc2ccccc2)[C@H]1Cc1ccccc1C1CCCC1`, the growth inhibition in test [1] was -3%; in test [4] it was 97% (active). Further, the values for the inhibition in test [2] and in test [3] were 56% (active) and 1%, respectively. Moreover, the outcome in test [5], in test [6], in test [7] and in test [8] was inactive.

For the molecule `CC1(C)N=C(N)N=C(N)N1OCCCOc1cc(Cl)ccc1Cl`, the growth inhibition in test [1] and in test [4] was 96% (active) in each case. Moreover, the inhibition in test [2] is 64% (active); in test [3], -1%. For the same molecule, the result in test [5], in test [6], in test [7] and in test [8] was inactive.

On to `COc1cc(C(=O)N2CC[C@@H](CCN3CCC4(CC3)CN(S(C)(=O)=O)c3ccccc34)C[C@H]2Cc2ccc(Cl)c(Cl)c2)cc(OC)c1OC`, for which the growth inhibition is 99% (active) in test [1] and 101% (active) in test [4]. Moreover, the inhibition is 29% in test [2] and 4% in test [3]. Besides, the outcome in test [5], in test [6], in test [7] and in test [8] was inactive.

`Fc1cccc(-c2ccc3c(c2)CC(NCc2c[nH]c4cnccc24)C3)c1` (stereo not given): the growth inhibition in test [1] was 68% (active); in test [4], 100% (active). Further, the results for the inhibition in test [2] and in test [3] were 24% and -1%, respectively. Also, the result in test [5], in test [6], in test [7] and in test [8] was inactive.

Consider `COc1ccc(-c2ccc(NC(=O)c3cccc(Cl)c3)c(F)c2)cc1CN1CCCN(C)CC1`, for which the growth inhibition in test [1] was 42%; in test [4], 100% (active). Further, the inhibition in test [2] is 43%; in test [3], 0%. Besides, the result in test [5], in test [6], in test [7] and in test [8] was inactive.

Turning to `Cc1cccc2[nH]c(-c3ccc(-c4cccc(CN5CCC(N)C5)c4)s3)nc12` (stereo not given), the growth inhibition in test [1] was 78% (active); in test [4], 95% (active). For the same molecule, the figures for the inhibition in test [2] and in test [3] were 16% and 1%, respectively. Also, the outcome in test [5], in test [6], in test [7] and in test [8] was inactive.

For the molecule `CC(C)CNC(=O)c1cncc(-c2ccc(CN(C)C3CCN(C)CC3)cc2)c1`, the growth inhibition was 84% (active) in test [1] and 101% (active) in test [4]. For the same molecule, the inhibition is 15% in test [2] and -1% in test [3]. For the same molecule, the outcome in test [5], in test [6], in test [7] and in test [8] was inactive.

On to `Cc1cc(N)c2cc(NC(=O)CCC(=O)Nc3ccc4nc(C)cc(N)c4c3)ccc2n1`, for which the growth inhibition in test [1] was 77% (active); in test [4], 85% (active). In addition, the inhibition was -2% in test [2] and 1% in test [3]. In addition, the outcome in test [5], in test [6], in test [7] and in test [8] was inactive.

`Nc1cccc(CNCc2cccc(-c3csc(-c4nc5ccccc5[nH]4)c3)c2)c1`: the figures for the growth inhibition in test [1] and in test [4] were 63% (active) and 102% (active), respectively. The inhibition in test [2] is 13%; in test [3], 4%. In addition, the outcome in test [5], in test [6], in test [7] and in test [8] was inactive.

For `O=S(=O)(Nc1cc2c(cc1O)CCN(C1CCC1)CC2)c1ccc(-c2ccc(F)cc2)cc1`, the growth inhibition in test [1] was 99% (active); in test [4], 101% (active). The results for the inhibition in test [2] and in test [3] were 16% and -1%, respectively. Besides, the outcome in test [5], in test [6], in test [7] and in test [8] was inactive.

In the case of `Cc1cccc(-n2c(Nc3ccc(C)c(Cl)c3)nc3ccc(S(=O)(=O)NC(C)C(C)C)cc32)c1` (stereo not given), the growth inhibition in test [1] and in test [4] was 97% (active) each time. Besides, the inhibition was -9% in test [2] and 4% in test [3]. Also, the outcome in test [5], in test [6], in test [7] and in test [8] was inactive.

Turning to `CC1(CCc2ccccc2)N=C(N)N(Cc2ccccc2)C(=O)C1c1ccc(Cl)c(Cl)c1` (stereo not given), the growth inhibition in test [1] was 96% (active); in test [4], 97% (active). For the same molecule, the inhibition was 100% (active) in test [2] and -4% in test [3]. Besides, the outcome in test [5], in test [6], in test [7] and in test [8] was inactive.

For the molecule `NC(N)=NC(=O)Nc1cc(Cl)c(Br)c(Cl)c1`, the growth inhibition in test [1] and in test [4] was 101% (active) in each case. In addition, the figures for the inhibition in test [2] and in test [3] were 6% and 4%, respectively. For the same molecule, the outcome in test [5], in test [6], in test [7] and in test [8] was inactive.

Turning to `O=C(NC1CCC1)C1CCN(C(c2ccc(Cl)cc2)c2ccc(Cl)cc2)CC1`, the growth inhibition in test [1] was 70% (active); in test [4], 95% (active). The inhibition in test [2] was 6%; in test [3], 8%. Moreover, the outcome in test [5], in test [6], in test [7] and in test [8] was inactive.

For the molecule `Nc1nc(N)c2c(ccc3c2cnn3S(=O)(=O)N2CCCC2)n1`, the growth inhibition was 3% in test [1] and 93% (active) in test [4]. In addition, the inhibition in test [2] is 70% (active); in test [3] it was 2%. Also, the result in test [5], in test [6], in test [7] and in test [8] was inactive.

As for `N#Cc1ccc2[nH]cc(CN3CCC4(CC3)CN(CCNCc3ccccc3)C(=O)O4)c2c1`, the values for the growth inhibition in test [1] and in test [4] were 0% and 100% (active), respectively. The inhibition in test [2] is -5%; in test [3], -1%. Besides, the outcome in test [5], in test [6], in test [7] and in test [8] was inactive.

`O=C(N[C@@H](Cc1ccccc1)C(=O)NC1CCCc2ccccc21)c1ccc(O)c(-c2cccc(C(F)(F)F)c2)c1` (stereo not given in full): the growth inhibition was 41% in test [1] and 91% (active) in test [4]. Besides, the inhibition in test [2] was -2%; in test [3] it was -1%. Moreover, the outcome in test [5], in test [6], in test [7] and in test [8] was inactive.
